Hits are enriched below; roughly 1.3% of the tested compounds scored in any of these assays.
FEN1 inhibitor = inhibitors of human flap endonuclease 1 | P39748 | Recombinant FEN1 flap cleavage, fluorescence, 15 min | Potency, µM (series often up to 114 µM), for inactives: top-dose activity change, negative = inhibition, hits mostly inhibitors | 390,000 compounds, 0.35% hits | AID 588795; further: potency means the concentration at half of the fitted maximal effect; on the % scale 0 is the no-effect control and ±100 the full control effect; nearly all actives have a fitted effect of over 65% in size
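Concentration–response screening of FEN1 (10 nM): 15 min compound preincubation at room temperature, reaction started with 50 nM substrate and read at 0 and 15 min. Corrected, normalized data were fitted by a four-parameter Hill equation.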
GRP78 ERSR act = ER stress response induction in glioma; AID 602332; 420,000 compounds, 0.02% hits; U87-MG GRP78 promoter luciferase reporter, 16 h; Potency, µM, without a hit: at the top dose activation, hits mostly activators; further: potency means the concentration at half of the fitted maximal effect; series mostly up to about 76 µM; % of control where 0% means no effect; nearly all actives have a fitted effect of over 35% in size
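Stably transfected U87-MG glioma cells carrying a GRP78-based luciferase sensor; 16 h compound incubation. Luminescence end-point read 10 min after Bright-Glo addition at room temperature.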
WRN inhibitor = WRN helicase (human) inhibition; Q14191; WRN helicase unwinding, fluorescent forked duplex, kinetic; Potency, µM (top dose mostly 114 µM), inactives show at the highest dose activity change, negative = inhibition, hits mostly inhibitors; 360,000 compounds, 0.46% hits; further: potency means the concentration at half of the fitted maximal effect; on the % scale 0 is the no-effect control and ±100 the full control effect; nearly all actives have a fitted effect of over 55% in size
Target sequence (Q14191 whole entry, looked up): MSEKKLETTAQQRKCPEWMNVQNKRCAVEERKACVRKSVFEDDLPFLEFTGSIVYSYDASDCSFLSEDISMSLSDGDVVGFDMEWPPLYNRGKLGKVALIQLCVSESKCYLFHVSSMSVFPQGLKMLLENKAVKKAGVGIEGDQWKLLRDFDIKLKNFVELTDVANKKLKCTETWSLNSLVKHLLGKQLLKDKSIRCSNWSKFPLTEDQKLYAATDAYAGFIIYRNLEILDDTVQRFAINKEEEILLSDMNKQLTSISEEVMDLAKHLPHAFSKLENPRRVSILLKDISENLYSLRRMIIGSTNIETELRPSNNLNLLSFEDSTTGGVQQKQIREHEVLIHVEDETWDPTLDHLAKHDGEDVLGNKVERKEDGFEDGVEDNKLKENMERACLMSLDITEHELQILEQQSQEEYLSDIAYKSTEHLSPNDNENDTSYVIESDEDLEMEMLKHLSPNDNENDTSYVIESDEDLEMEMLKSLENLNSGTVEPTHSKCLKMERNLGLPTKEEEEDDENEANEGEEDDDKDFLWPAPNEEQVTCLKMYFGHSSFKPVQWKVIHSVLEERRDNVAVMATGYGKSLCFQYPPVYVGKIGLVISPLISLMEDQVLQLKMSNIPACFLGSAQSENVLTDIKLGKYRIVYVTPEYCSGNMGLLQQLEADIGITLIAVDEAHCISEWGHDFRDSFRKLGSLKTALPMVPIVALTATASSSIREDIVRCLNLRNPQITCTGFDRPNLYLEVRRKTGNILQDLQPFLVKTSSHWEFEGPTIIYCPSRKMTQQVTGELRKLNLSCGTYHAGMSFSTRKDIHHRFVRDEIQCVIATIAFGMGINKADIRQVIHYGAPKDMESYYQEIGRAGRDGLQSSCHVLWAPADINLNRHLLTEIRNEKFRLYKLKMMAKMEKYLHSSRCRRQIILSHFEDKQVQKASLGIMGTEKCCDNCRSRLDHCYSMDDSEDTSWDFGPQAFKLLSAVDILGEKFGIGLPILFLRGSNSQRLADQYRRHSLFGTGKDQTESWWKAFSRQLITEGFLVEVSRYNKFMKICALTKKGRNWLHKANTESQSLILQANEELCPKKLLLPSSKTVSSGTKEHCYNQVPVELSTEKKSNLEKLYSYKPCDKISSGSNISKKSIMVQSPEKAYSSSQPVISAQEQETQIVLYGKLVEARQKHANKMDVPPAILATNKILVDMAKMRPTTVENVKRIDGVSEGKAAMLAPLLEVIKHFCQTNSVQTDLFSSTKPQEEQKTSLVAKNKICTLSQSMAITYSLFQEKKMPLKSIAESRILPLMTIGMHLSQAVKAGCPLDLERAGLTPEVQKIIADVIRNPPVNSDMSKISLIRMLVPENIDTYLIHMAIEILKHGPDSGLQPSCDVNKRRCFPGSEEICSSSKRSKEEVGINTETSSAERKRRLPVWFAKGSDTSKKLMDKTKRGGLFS
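WRN at 20 nM final preincubated with compound 15 min at room temperature; reaction started with 100 nM fluorophore/quencher forked duplex oligonucleotide and 2 mM ATP final. Unwinding followed kinetically by red fluorescence (ex 525, em 598 nm).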
PGK inhibitor = inhibitors of T. brucei phosphoglycerate kinase; Potency, µM (doses to about 57.5 µM), for inactives: top-dose activity change, negative = inhibition, actives largely listed as inhibitors; AID 602233; P07378; PGK/GAPDH coupled, Kinase-Glo luminescence, 60 min; 380,000 compounds, 0.043% hits; further: potency means the concentration at half of the fitted maximal effect; on the % scale 0 is the no-effect control and ±100 the full control effect; nearly all actives have a fitted effect of over 60% in size
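Recombinant glycosomal PGK reaction used 1,3-bisphosphoglycerate generated in-well by GAPDH (100nM final) in 100mM TEA pH 7.6, 5mM MgCl2, 0.01% Tween-20. After 60 minutes at room temperature, ATP was read by Kinase-Glo Plus luminescence end-point.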
PI5P4Ka inh = blocks human PI5P4K alpha kinase activity | P48426 | PI5P4Kalpha enzyme, ADP-Glo luminescence, 60 min; active compounds read low | max response, % | 330,000 compounds, 1.2% hits; active means max response of -50% or lower; inconclusive means between -30% and -50%; inactive means -30% or higher; further: value at the top dose of about 77 µM; on the % scale 0 is the no-effect control and ±100 the full control effect
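Human PI5P4Kalpha with substrate in 0.038 M HEPES pH 7.4, 0.28 mM EGTA, 0.1% CHAPS, 5% DMSO; reaction started with 5 microM ATP (final), 60 min at room temperature. ADP formed read by ADP-Glo luminescence.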
Pin1 inhibitor = blocks the human prolyl isomerase Pin1; Q13526; Pin1 FP peptide displacement, HiFluor488, 10 min; Potency, µM (highest dose often 115 µM), for the others: at the highest dose activity, negative = inhibition, hits mostly inhibitors; 390,000 compounds, 0.009% hits; AID 504891; active means well fitted inhibition curve with a large enough effect in the polarisation, with a control signal flat, not every such curve was filed as active; inconclusive means small, poorly fitted or top-dose-only effect, or effect the other way, or a change in a side signal; inactive means no such curve, though single readings can be large or run the other way; the % refers to the polarisation; further: potency means the concentration at half of the fitted maximal effect; on the % scale 0 is the no-effect control and ±100 the full control effect
* marks the source's active call; other numbers are inactive results; i = inactive; u = inconclusive; x = no result shown; [ ] = dose if it differs, or a comment. Unless noted, the call rests on the fitted dose curve; in most records, active means well fitted curve in the direction sought with a large enough effect; inconclusive means small, poorly fitted or top-dose-only effect, or another doubt; inactive means no such curve, though single readings can be large; an effect the other way counts as inactive or inconclusive.

SMILES	FEN1 inhibitor	GRP78 ERSR act	WRN inhibitor	PGK inhibitor	PI5P4Ka inh	Pin1 inhibitor
Nc1nc(SCC(=O)N2N=C3/C(=C/c4ccco4)CCCC3C2c2ccco2)n[nH]1 (stereo not given)	-7.2%	0.9%	-3.6%	-7.6%	-51.5*	6.6%
C=CCn1c(COc2ccc(Cl)cc2)nnc1SCc1ccc(C#N)cc1	-9.3%	-2.1%	-0.1%	-10.3%	-79.9*	u
COc1cc(-c2cc(-c3ccc(O)cc3)nc(N)c2C#N)ccc1O	u	-0.7%	-22.4%	-5.8%	-50.7*	4.8%
Cc1cc(/C=N/NC(N)=S)c(O)c(/C=N/NC(N)=S)c1	-3.9%	-3.3%	-8.2%	-0.9%	-63.8*	x
Cc1ccc(C)c(N/C(N)=N/c2nc(C)cc(C)n2)c1	50.1µM*	-4.0%	45.4%	-2.4%	4.1	-0.9%
O=S(=O)(c1cccc(O)c1)N1CCN(S(=O)(=O)c2c(F)cccc2F)CC1	x	x	x	x	x	-6.2%
O=C(O)c1ccc(-c2ccc(/C=C3\NC(=O)N(Cc4ccc(Cl)cc4)C3=O)o2)cc1Cl	28.2µM*	-0.8%	22.4µM*	25.1µM*	-69.3*	x
Cc1cc(Nc2nn(C)c(N)c2C#N)ccc1F	12.4%	2.1%	-11.6%	3.3%	-65.6*	-3.8%
O=C1NC(=S)N/C1=C/c1cccn1-c1ccc([N+](=O)[O-])cc1	-18.7%	-2.9%	-6.8%	10.0%	-54.7*	u
Cc1ccccc1C1(CC(=O)N2CCCC2c2nccs2)CC(=O)N(C2CCCC2)C1=O (stereo not given)	x	-4.6%	x	x	x	x
CCCCCCCCN1C(=O)[C@H](CC(=O)NCc2ccc(C)o2)C[C@@]2(C(=O)OCC)CCC=C12	x	x	-14.8%	x	-60.7*	x
C=C(CN(C)C)C(=O)c1cc(C)ccc1C	-4.1%	-14.0%	22.4µM*	2.1%	-0.7	59.8%
Cc1ccc(C(=O)OCC(=O)c2ccc(CC(=O)N3CCOCC3)s2)c(C)c1	-0.5%	0.2%	50.1µM*	-17.9%	u	u
C=CCn1c(C)cc(C(=O)Cn2ncc(Cl)c(Cl)c2=O)c1C	-12.1%	-12.6%	u	6.5%	-72.2*	u
CCOC(=O)c1ccc(NC(=O)c2cccc(S(=O)(=O)N3CCN(C(C)=O)CC3)c2)cc1	2.0%	-5.7%	10.2%	-9.0%	1.8	2.5%
CC(C)(C)NC(=O)C(C1CC1)n1c(=O)c(-c2ccco2)nc2ccccc21 (stereo not given)	x	x	7.8%	x	-62.5*	x
O=C(Cc1nnc(CNC(=O)c2ccccc2)s1)Nc1ccc(C(F)(F)F)cc1Cl	x	x	x	x	x	4.5%
CN1CCN(c2oc(-c3ccco3)nc2S(=O)(=O)c2ccccc2)CC1	-3.3%	-5.2%	-2.9%	i	0.3	-7.8%
COC(=O)c1ccccc1-c1cc(C)cc2c1OC(CNC(=O)C1CCCO1)C2 (stereo not given)	x	6.9%	x	x	x	x
Cc1ccc(-c2cc(=O)c3cc(C)ccc3[nH]2)cc1	-5.9%	-10.4%	-0.4%	i	0.4	-2.4%
O=C(CCCN1C(=O)/C(=C/c2ccccc2Cl)SC1=S)NCCCN1CCOCC1	-7.0%	-13.0%	89.1µM*	-5.9%	5.7	18.6%
O=C1NC(=S)N/C1=C/C=C/c1ccccc1	4.8%	6.5%	-4.1%	-10.9%	6.0	19.7%
C(=C\c1ccnc2ccccc12)/c1ccc(N2CCN(c3ccc(/C=C/c4ccnc5ccccc45)cc3)CC2)cc1	-12.4%	-2.7%	x	x	x	x
Cc1c(CCC(=O)O)c(=O)oc2cc3occ(-c4ccc(Cl)cc4)c3cc12	u	-0.6%	-21.2%[11.6 µM]	-12.3%	u	9.9%
N#Cc1cc(C#N)c(SCC(=O)N2CC(=O)Nc3ccccc32)nc1N	-21.0%	-3.4%	-15.5%	6.3%	-53.3*	5.7%
SMILES	FEN1 inhibitor	GRP78 ERSR act	WRN inhibitor	PGK inhibitor	PI5P4Ka inh	Pin1 inhibitor
Cc1ccc(/C=C2\SC(=S)N(/N=C/c3cc([N+](=O)[O-])ccc3O)C2=O)o1	50.1µM*	-2.1%	35.5µM*	-17.0%	-84.4*	u
Cc1ccc(C2C(/C=C3/SC(=S)NC3=O)=C(c3cccs3)Oc3ccccc32)cc1 (stereo not given)	u	0.4%	79.4µM*	-4.6%	x	u
Cc1ccccc1NC(=O)CSc1[nH]c(=O)cc(C)c1C#N	u	-2.1%	-27.5%[57.1 µM]	-13.6%	-56.0*	u
CCOc1ccc(Nc2cc(C)c3ccccc3n2)cc1	2.1%	9.6%	-6.9%[57.1 µM]	-7.3%	15.4	-6.6%
O=C(Nc1ccc(Cl)cc1C(=O)O)c1ccc2c(c1)C(=O)N(Cc1ccco1)C2=O	u	0.8%	-30.0%[57.1 µM]	-3.4%	-74.6*	x
Cc1cc(C)n2ncc(C(=O)Nc3ccccc3)c2n1	x	x	x	x	x	12.3%
CS(=O)(=O)c1nc(-c2ccc(F)cc2)cc(C(F)(F)F)n1	-19.1%	-14.7%	-7.7%	-5.4%	-3.2	0.3%
O=C(CCc1ccc(S(=O)(=O)N2CCOCC2)cc1)N/N=C/c1ccc(F)cc1F	-1.0%	-4.9%	-5.5%	-4.2%	1.5	-1.5%
CN(C)CCN1C(=O)c2cccc3cc([N+](=O)[O-])cc(c23)C1=O	20µM*	-13.8%	-20.6%	-1.2%	18.4	u
COc1cc(=O)n2c(c1C(=O)N(C)Cc1nonc1C)CCN(CC1CC=CCC1)CC2 (stereo not given)	x	-4.0%	x	x	x	x
CCn1c(Cl)c(C=O)s/c1=N\S(=O)(=O)c1ccccc1	-18.1%	-18.2%	39.8µM*	-0.5%	-11.4	22.4%
O=C(Cn1cnc2sc(-c3ccccc3)cc2c1=O)NCc1ccco1	u	4.5%	56.2µM*	12.6µM*	-83.2*	4.9%
CCOC(=O)c1sc(=S)n(-c2ccccc2)c1N(C(C)=O)C(C)=O	u	-4.7%	u	-11.8%	-75.2*	1.9%
Cc1c(C(=O)N2CCOc3ccccc3C2)sc2ncnc(NCCCN3CCOCC3)c12	x	-3.3%	x	x	x	x
COC1=CC(=O)c2ccccc2C1=O	10µM*	-10.0%	11.7%	-7.0%	4.1	-3.4%
CC(=O)Nc1ccc2c(c1)OCCO2	7.4%	0.4%	4.0%	2.6%	2.5	u
Cc1ccc(C2C(C#N)=C(N)SC(N)=C2C#N)c(C)c1	-10.2%	5.1%	-31.7%	3.6%	-62.9*	u
C=CCSc1nnc(C2CCCN(Cc3ccccc3O)C2)n1C (stereo not given)	x	-2.3%	x	x	x	x

Assay outcomes (PubChem)
